# Measurements taken from PubChem BioAssay (NCATS).
# Records with an inconclusive call do not appear. Activity calls are given as the source filed them. Calls come from the whole dose curve; as a rule, active = well fitted inhibition curve with a large enough effect; inconclusive = small, poorly fitted or top-dose-only effect; inactive = no such curve, though single readings can be large or run the other way.
# Target: Tumor susceptibility gene 101 protein (Homo sapiens) (UniProt Q99816)
# Experiment: qHTS Assay for Iinhibitors of HIV-1 Budding by Blocking the Interaction of PTAP/TSG101: Hit Validation (AID 651600); note: nearly all actives have a fitted effect of over 70% in size
# Details: PTAP peptide/TSG101 UEV interaction, biochemical assay; series mostly up to 57.5 µM
# In short: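 Fluorescence polarization binding assay: Tsg101 binding domain (10 uM) mixed with compounds and FITC-labeled PTAP peptide (50 nM) in HEPES pH 7.5, 0.15 M NaCl, 0.01% Tween 20, EDTA, TCEP; 20 min at r.t.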
# Potency is the fitted concentration of half-maximal effect.
# Chain of Tumor susceptibility gene 101 protein (Homo sapiens) (Q99816 whole entry, looked up): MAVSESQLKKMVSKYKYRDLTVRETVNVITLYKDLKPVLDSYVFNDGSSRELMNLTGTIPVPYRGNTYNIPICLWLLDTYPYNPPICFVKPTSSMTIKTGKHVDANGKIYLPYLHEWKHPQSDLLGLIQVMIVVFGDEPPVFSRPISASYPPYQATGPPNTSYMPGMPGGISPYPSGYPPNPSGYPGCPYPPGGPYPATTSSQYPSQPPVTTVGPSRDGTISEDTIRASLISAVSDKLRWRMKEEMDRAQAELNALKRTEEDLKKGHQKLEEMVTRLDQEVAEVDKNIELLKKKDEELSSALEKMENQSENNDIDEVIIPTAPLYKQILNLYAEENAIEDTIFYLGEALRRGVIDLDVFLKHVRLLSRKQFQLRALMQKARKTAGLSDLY
row,SMILES,Potency
1,COc1ccc2c3c(cccc13)C(=O)CC2,18.3 µM (active)
2,Cc1nc2ccccc2n2c(O)c(CC(=O)O)cc12,14.6 µM (active)
3,CC1=Nc2ccccc2/C1=C\c1nc(-c2ccc(F)cc2)oc1O,29.1 µM (active)
4,CCN1CCc2c(sc(NC(=O)CSc3ccccc3)c2-c2nc3ccccc3s2)C1,inactive
5,Nc1ccc2c3c(cccc13)C(=O)N(c1ccccc1)C2=O,3.66 µM (active)
6,Cc1nn(C)c(C)c1N1C(=O)c2cccc3c(N)ccc(c23)C1=O,2.59 µM (active)
7,Cc1ccc[n+](-c2nc([O-])sc2C=O)c1,4.61 µM (active)
8,O=C(O)c1ccccc1C1=Nc2ccc(O)cc2Oc2cc(O)ccc21,13 µM (active)
9,COc1cccc2c1C(=O)c1c(O)c3c(c(O)c1C2=O)CC(O)(C(=O)CO)CC3OC1CC(N(C)C)C(O)C(C)O1 (stereo not given),4.61 µM (active)
10,Cc1cccc(N2C(=O)c3cccc4c(N)ccc(c34)C2=O)c1,2.31 µM (active)
11,CCN(CC)c1ccc2cc(S(=O)(=O)c3ccc(Cl)cc3)c(=O)oc2c1,18.3 µM (active)
12,Cc1ccc2oc(=O)c(/C=C(\O)c3ccccc3)nc2c1,inactive
13,CCN(CC)c1ccc(/C=C(\C#N)C(=O)c2ccc(Br)cc2)cc1,inactive
14,O=c1c(/C=C(\O)c2ccc(F)cc2)nc2ccccc2n1-c1ccccc1,inactive
15,CCC1(c2ccccc2)NC(=O)N(CC(=O)Nc2ccc(OC)nc2)C1=O (stereo not given),18.3 µM (active)
16,Oc1ccc2nnc3c(Br)cnn3c2c1,16.3 µM (active)
17,O=C(NCc1ccc(F)cc1)c1cccc2c1C(=O)c1ccc(N3CCC(Cc4ccccc4)CC3)cc1S2(=O)=O,10.3 µM (active)
18,CCN(CC)c1ccc2cc(-c3nnc(-c4ccncc4)o3)c(=O)oc2c1,inactive
19,COc1cccc2c1C(=O)c1c(O)c3c(c(O)c1C2=O)CC(O)(C(C)=O)CC3OC1CC(N(C)C)C(O)C(C)O1 (stereo not given),9.19 µM (active)
20,CNc1ccc2c3c(cccc13)C(=O)N(C)C2=O,2.06 µM (active)
21,CCCn1c(O)c(N=Nc2ccc3ccccc3n2)c2ccccc21,inactive
22,Cc1nc(Cl)c2c(n1)NC1=C(O2)C(=O)CCC1,18.3 µM (active)
23,COc1ccccc1NC(=O)/C(C#N)=C/c1cc([N+](=O)[O-])ccc1N1CCCC1,14.6 µM (active)
24,COc1ccccc1NC(=O)c1sc2nc(Cc3ccccc3)cc(C(F)(F)F)c2c1N,13 µM (active)
25,Cn1nc(-c2ccccc2)c2nc3ccccc3nc21,16.3 µM (active)
